Source: PubChem BioAssay AID1159580 (chemical genetic matrix, 2015)
“And” between values parts separate entries of the source, which are not always exact repeats. Identical values can stand only once. In all, about 5,500 compounds went through this assay and about 2,000 (36%) were called active. Not shown: some 18% with an inconclusive outcome. No stated cut-off is given here; in the data, active means normalized growth mostly below about 0.91 (no sharp cut-off); inconclusive means no clear call, values can overlap the other calls; inactive means mostly above about 0.92. This is one part of the list.

Assay: chemical genetic growth profiling, strain panel (AID 1159580);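 further: tested at 20 µM; growth read once vehicle control cultures reached saturation at 30 °C; 1 = growth at the plate median or of vehicle wells; lower values mean less growth of the strain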
Conditions: S. cerevisiae deletion strains, growth OD

Measured: normalized growth

CCOc1ccc(C(=O)c2cc(O)c(OC)c(OC)c2O)cc1
active: locus YDR137W, strain rgp1, hits give low values 0.79 | locus YDR392W, strain spt3, hits give low values 0.455 | locus YER155C, strain BEM2 (second series), hits give low values 0.734 | locus YLR113W, strain HOG1, hits give low values 0.844 | locus YLR262C, strain YPT6 (second series), hits give low values 0.341 | locus YLR320W, strain mms22, hits give low values 0.852 | locus YNL071W, strain lat1, hits give low values 0.626 | locus YNL307C, strain MCK1, hits give low values 0.858 | locus YPL051W, strain arl3, hits give low values 0.891
inactive: locus YAL021C, strain ccr4, hits give low values 1 | locus YAL026C, strain drs2, hits give low values 0.941 | locus YAL030W, strain snc1, hits give low values 0.993 | locus YBL061C, strain skt5, hits give low values 0.998 | locus YBR009C, strain hhf1, hits give low values 0.938 | locus YBR021W, strain FUR4, hits give low values 1.06 | locus YBR023C, strain chs3, hits give low values 0.997 | locus YBR171W, strain sec66, hits give low values 0.981 | locus YBR229C, strain ROT2, hits give low values 1.01 | locus YBR231C, strain swc5, hits give low values 0.987 | locus YBR279W, strain paf1, hits give low values 1 | locus YCL011C, strain gbp2, hits give low values 0.998 | locus YCL016C, strain dcc1, hits give low values 1 | locus YCL029C, strain bik1, hits give low values 1.01 | locus YCL061C, strain MRC1, hits give low values 1 | locus YCL069W, strain vba3, hits give low values 0.997 | locus YCR088W, strain abp1, hits give low values 0.997 | locus YDL005C, strain med2, hits give low values 1.01 | locus YDL035C, strain GPR1, hits give low values 1.02 | locus YDL040C, strain nat1, hits give low values 1.01 | locus YDL074C, strain BRE1, hits give low values 1.11 | locus YDL101C, strain DUN1, hits give low values 1.01 | locus YDL134C, strain PPH21, hits give low values 1.01 | locus YDL185W, strain tfp1, hits give low values 1.01 | locus YDL192W, strain arf1, hits give low values 0.957 | locus YDR001C, strain nth1, hits give low values 0.999 | locus YDR069C, strain doa4, hits give low values 0.969 | locus YDR101C, strain arx1, hits give low values 1 | locus YDR150W, strain NUM1, hits give low values 1.01 | locus YDR159W, strain sac3, hits give low values 0.97 | locus YDR162C, strain NBP2, hits give low values 0.983 | locus YDR195W, strain ref2 1.05 | locus YDR297W, strain sur2, hits give low values 0.995 | locus YDR318W, strain mcm21, hits give low values 0.99 | locus YDR334W, strain swr1, hits give low values 0.987 | locus YDR335W, strain msn5, hits give low values 0.999 | locus YDR388W, hits give low values 1.02 | locus YDR502C, strain sam2, hits give low values 1.02 | locus YEL003W, strain gim4, hits give low values 0.986 | locus YEL037C, strain rad23, hits give low values 0.99 | locus YEL061C, strain CIN8 (second series), hits give low values 0.992 | locus YER015W, strain faa2, hits give low values 0.999 | locus YER016W, strain bim1, hits give low values 0.995 | locus YER110C, hits give low values 1.03 | locus YER111C, strain swi4, hits give low values 0.989 | locus YER155C, strain BEM2, hits give low values 0.995 | locus YER167W, strain BCK2, hits give low values 1 | locus YFR010W, strain ubp6, hits give low values 0.98 | locus YGL078C, strain dbp3, hits give low values 1.03 | locus YGL086W, strain mad1, hits give low values 0.964 | locus YGL167C, strain pmr1, hits give low values 1 | locus YGL173C, strain kem1, hits give low values 0.988 | locus YGL227W, strain vid30, hits give low values 1.01 | locus YGL240W, strain doc1, hits give low values 0.985 | locus YGL248W, strain PDE1, hits give low values 1.04 | locus YGL253W, strain hxk2, hits give low values 1.01 | locus YGR135W, strain pre9, hits give low values 1.01 | locus YGR252W, strain gcn5, hits give low values 1.03 | locus YHR013C, strain ard1, hits give low values 0.985 | locus YHR027C, strain rpn1, hits give low values 0.991 | locus YHR030C, strain SLT2, hits give low values 1 and 0.941 | locus YHR079C, strain IRE1 (second series), hits give low values 1.03 | locus YHR079C, strain IRE1, hits give low values 0.938 | locus YHR094C, strain hxt1, hits give low values 1.01 | locus YHR129C, strain ARP1, hits give low values 1.03 | locus YHR142W, strain chs7, hits give low values 0.931 | locus YHR200W, strain rpn10, hits give low values 1.02 | locus YIL066C, strain RNR3, hits give low values 1.03 | locus YIL073C, strain SPO22, hits give low values 1.01 | locus YIL125W, strain kgd1, hits give low values 0.995 | locus YIR030C, strain dcg1, hits give low values 1.01 | locus YJL092W, strain hpr5, hits give low values 1 | locus YJL095W, strain BCK1 (second series), hits give low values 0.938 | locus YJL095W, strain BCK1, hits give low values 1.05 and 0.949 | locus YJL115W, strain asf1, hits give low values 1 | locus YJL129C, strain trk1, hits give low values 0.955 | locus YJL134W, strain LCB3, hits give low values 0.994 | locus YJL154C, strain vps35, hits give low values 1 | locus YJL164C, strain tpk1, hits give low values 0.969 | locus YJL166W, strain qcr8, hits give low values 0.974 | locus YJL168C, strain set2, hits give low values 1.01 | locus YJL187C, strain SWE1 (second series), hits give low values 1.03 | locus YJL187C, strain SWE1, hits give low values 0.991 | locus YJR043C, strain POL32, hits give low values 1.06 | locus YJR066W, strain TOR1, hits give low values 0.882 | locus YJR075W, strain HOC1, hits give low values 1 | locus YKL009W, strain mrt4, hits give low values 1.02 | locus YKL068W, hits give low values 0.988 | locus YKL085W, strain MDH1 (second series), hits give low values 0.985 | locus YKL085W, strain MDH1, hits give low values 0.985 | locus YKL160W, strain elf1, hits give low values 0.966 | locus YKL190W, strain CNB1, hits give low values 1.01 | locus YKR001C, strain vps1, hits give low values 0.959 | locus YKR026C, strain gcn3, hits give low values 0.997 | locus YKR091W, strain srl3, hits give low values 0.999 | locus YLL001W, strain dnm1, hits give low values 0.989 | locus YLL026W, hits give low values 1.01 | locus YLL041C, strain sdh2, hits give low values 1 | locus YLR027C, strain aat2, hits give low values 0.99 | locus YLR039C, strain RIC1, hits give low values 0.871 | locus YLR058C, strain SHM2, hits give low values 1.03 | locus YLR102C, strain apc9, hits give low values 1.01 | locus YLR221C, strain rsa3, hits give low values 0.984 | locus YLR258W, strain gsy2, hits give low values 0.989 | locus YLR262C, strain YPT6, hits give low values 0.625 | locus YLR268W, strain sec22, hits give low values 0.974 | locus YLR330W, strain CHS5, hits give low values 1 | locus YLR342W, strain FKS1 (second series), hits give low values 0.952 | locus YLR342W, strain FKS1, hits give low values 0.995 | locus YLR357W, strain rsc2, hits give low values 1.02 | locus YLR370C, strain arc18, hits give low values 0.994 | locus YLR371W, strain rom2, hits give low values 0.963 | locus YLR384C, strain iki3, hits give low values 0.999 | locus YLR418C, strain cdc73, hits give low values 1.04 | locus YML016C, strain PPZ1, hits give low values 1.01 | locus YML032C, strain rad52, hits give low values 1.03 | locus YML120C, strain ndi1, hits give low values 0.986 | locus YML124C, strain tub3, hits give low values 1.01 | locus YMR058W, strain fet3, hits give low values 0.981 | locus YMR078C, strain ctf18, hits give low values 1.03 | locus YMR125W, strain sto1, hits give low values 1.01 | locus YMR129W, hits give low values 1 | locus YMR205C, strain PFK2, hits give low values 0.932 | locus YMR223W, strain ubp8, hits give low values 0.981 | locus YMR231W, strain pep5, hits give low values 0.999 | locus YMR263W, strain SAP30, hits give low values 0.997 | locus YMR307W, strain GAS1, hits give low values 0.929 | locus YNL067W, strain RPL9B, hits give low values 1 | locus YNL183C, strain NPR1, hits give low values 0.906 | locus YNL209W, strain ssb2, hits give low values 0.992 | locus YNL233W, strain BNI4, hits give low values 1 | locus YNL248C, strain rpa49, hits give low values 1 | locus YNL250W, strain rad50, hits give low values 1.06 | locus YNL271C, strain bni1, hits give low values 1.01 | locus YNL298W, strain CLA4, hits give low values 1.04 | locus YNL322C, strain KRE1 (second series), hits give low values 0.989 | locus YNR049C, strain mso1, hits give low values 1 | locus YNR052C, strain pop2, hits give low values 1.02 | locus YOL006C, strain TOP1, hits give low values 1.18 | locus YOL012C, strain htz1 1.11 | locus YOL147C, strain pex11, hits give low values 1.01 | locus YOR001W, strain rrp6, hits give low values 0.992 | locus YOR061W, strain CKA2, hits give low values 1.01 | locus YOR069W, strain VPS5, hits give low values 1 | locus YOR070C, strain gyp1, hits give low values 0.981 | locus YOR080W, strain dia2, hits give low values 1.01 | locus YOR083W, strain WHI5, hits give low values 0.977 | locus YOR106W, strain vam3, hits give low values 0.9 | locus YOR136W, strain idh2, hits give low values 1.01 | locus YOR144C, strain elg1, hits give low values 1.01 | locus YOR184W, strain ser1, hits give low values 1.01 | locus YOR231W, strain MKK1, hits give low values 0.948 | locus YOR265W, strain rbl2, hits give low values 0.988 | locus YOR270C, strain vph1, hits give low values 0.903 | locus YOR290C, strain snf2, hits give low values 0.979 | locus YOR316C, strain cot1, hits give low values 1.03 | locus YPL078C, strain atp4, hits give low values 0.994 | locus YPL106C, strain sse1, hits give low values 1.04 | locus YPL240C, strain hsp82, hits give low values 0.991 | locus YPL241C, strain CIN2, hits give low values 1.01 | locus YPL256C, strain CLN2, hits give low values 0.934 | locus YPR119W, strain clb2, hits give low values 1.02 | locus YPR141C, strain kar3, hits give low values 1 | locus YPR163C, strain tif3, hits give low values 0.953 | locus YPR167C, strain met16, hits give low values 1.02 | strain wtn01, hits give low values 0.992
